# Reference: PubChem BioAssay (EPA / NIEHS)
# Active and inactive are the calls of the source. Rule for the calls: active = hit-call score of the fitted dose curve at least 0.9, where 1 is the maximum; inactive = score below 0.9.
# How the values were obtained:
# [1] = APR_HepG2_NuclearSize_72hr: Apredica 72-hour HepG2 Assay for Nuclear Size (AID 2282925); conditions: high-content imaging, actives raise or lower the signal
# Summary of the method: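 HepG2; cpd 0.39–200 uM, 10 conc, duplicate; 72 h; DMSO 0.5% v/v; fix 3.7% formaldehyde 30 min RT; Triton permeabilization; Hoechst 2 ug/mL; HCS imaging 20x; nuclear diameter; gain/loss fit vs DMSO.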
# [2] = ATG_CRE_CIS: Attagene CIS-FACTORIAL HepG2 Assay for human cAMP Responsive Element (CRE) binding protein 3 (AID 2282926); conditions: HepG2 CRE cis-reporter, Attagene multiplexed mRNA; actives raise or lower the signal
# Summary of the method: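 HepG2 cells transiently transfected with a multiplexed reporter library (CRE-driven unit among them) were dosed for 24 h. Reporter mRNA was quantified by RT-PCR, fluorescent labelling, HpaI digestion and capillary electrophoresis, with bidirectional fitting against DMSO baseline.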
# [3] = biological target: CCAAT/enhancer-binding protein beta (Homo sapiens) (UniProt P17676); assay: ATG_C_EBP_CIS: Attagene CIS-FACTORIAL HepG2 Assay for human CCAAT/Enhancer Binding Protein (C/EBP) beta (AID 2282927); conditions: HepG2 Attagene cis-factorial transcription factor reporter; actives raise or lower the signal
# Summary of the method: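 Endogenous transcription factor activity in human liver HepG2 cells is inferred from induction of a CEBPB-linked reporter mRNA. Exposure lasts 24 h; activity is fitted in both directions relative to DMSO.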
# [4] = ATG_CMV_CIS: Attagene CIS-FACTORIAL HepG2 Assay for human CMV (Internal Marker) (AID 2282928); conditions: HepG2 CMV promoter reporter, transcription factor profiling; actives raise or lower the signal;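 note: endpoint acts as a background internal control marker rather than a target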
# Summary of the method: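 After transient transfection of HepG2 with reporter transcription units driven by cis-regulatory promoters, cells receive test chemical for 24 h. Labeled reporter amplicons, digested with HpaI, are sized and quantified by capillary electrophoresis against DMSO.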
# [5] = ATG_DR4_LXR_CIS: Attagene CIS-FACTORIAL HepG2 Assay for human Liver X Receptor (LXR), DR4 submotif (AID 2282929); conditions: HepG2 Attagene DR4 cis-reporter, mRNA transcription; actives raise or lower the signal
# Summary of the method: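 HepG2, transient MRTU transfection, cis-element (DR4) promoter; 24 h compound exposure; total RNA → oligo(dT) RT → PCR → 6-FAM primer extension → HpaI cut → CE. Gain/loss vs DMSO, bidirectional fit.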
# [6] = biological target: Aryl hydrocarbon receptor (Homo sapiens) (UniProt P35869); assay: ATG_Ahr_CIS: Attagene CIS-FACTORIAL HepG2 Assay for human Aryl Hydrocarbon Receptor (Ahr) (AID 2282930); conditions: HepG2 AhR cis-factorial reporter transcription; actives raise or lower the signal
# Summary of the method: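 Transient MRTU transfection of HepG2 → 24 h compound exposure → total RNA, oligo(dT) RT → PCR, 6-FAM extension, HpaI cut → CE fluorescence. DMSO = baseline; bidirectional curve fit.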
# [7] = ATG_AP_2_CIS: Attagene CIS-FACTORIAL HepG2 Assay for human Activator Protein 2 (AP-2) (AID 2282932); conditions: HepG2 AP-2 cis-reporter, Attagene transcription factor profiling; actives raise or lower the signal
# Summary of the method: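 Step one: transient transfection of HepG2 with reporter transcription units. Step two: 24 h chemical exposure. Step three: RNA extraction, RT-PCR, labelled fragment analysis by capillary electrophoresis; DMSO serves as baseline.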
# [8] = ATG_BRE_CIS: Attagene CIS-FACTORIAL HepG2 Assay for human Bone Morphogenetic Protein (BMP) Response Element (BRE) (AID 2282933); conditions: HepG2 BMP response element reporter, Attagene transcription factor profiling; actives raise or lower the signal
# Summary of the method: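 After a 24 h chemical treatment, transiently transfected HepG2 cells were lysed for RNA; reporter transcripts were quantified by fluorescent RT-PCR and capillary electrophoresis, normalised to DMSO.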
# [9] = biological target: Transcription factor E2F1 (Homo sapiens) (UniProt Q01094); assay: ATG_E2F_CIS: Attagene CIS-FACTORIAL HepG2 Assay for human E2F Transcription Factor 1 (AID 2282935); conditions: HepG2 Attagene cis-reporter, E2F reporter RNA transcripts; actives raise or lower the signal
# Summary of the method: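 Total RNA from 24 h-treated, reporter-transfected HepG2 cells undergoes DNase I treatment, oligo(dT) reverse transcription, PCR and 6-FAM primer extension before capillary electrophoresis.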
# [10] = ATG_E_Box_CIS: Attagene CIS-FACTORIAL HepG2 Assay for human Enhancer Box (E-box) (AID 2282936); conditions: HepG2 E-box cis-reporter transcription, actives raise or lower the signal
# Summary of the method: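 DMSO served as negative control and baseline for bidirectional fitting. Human hepatoma HepG2 cells, transiently transfected with cis-reporter constructs, were dosed 24 h; reporter mRNA read by RT-PCR and capillary electrophoresis.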
# [11] = ATG_M_61_CIS: Attagene CIS-FACTORIAL HepG2 Assay for M61 Transcription Factor (Internal Marker) (AID 2282937); conditions: HepG2 Attagene CIS-FACTORIAL M61 internal marker reporter; actives raise or lower the signal
# Summary of the method: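 Human liver HepG2, transient MRTU transfection (cis promoter elements), 24 h compound. Total RNA → oligo(dT) RT → PCR → FAM label → HpaI → CE. Internal background marker; bidirectional fitting, DMSO = baseline.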
# [12] = ATG_EGR_CIS: Attagene CIS-FACTORIAL HepG2 Assay for human Early Growth Response 1 (EGR1) (AID 2282938); conditions: HepG2 Attagene CIS-FACTORIAL EGR reporter mRNA; actives raise or lower the signal
# Summary of the method: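 Transient transfection of human HepG2 with multiple cis-regulated reporter units, chemical exposure 24 h, total RNA isolated. Reverse transcription, PCR, fluorescent labelling and capillary electrophoresis quantify reporter transcripts; activity fitted bidirectionally against DMSO.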
# [13] = ATG_M_19_CIS: Attagene CIS-FACTORIAL HepG2 Assay for M19 Transcription Factor (Internal Marker) (AID 2282939); conditions: HepG2 Attagene CIS-FACTORIAL M19 internal marker reporter; actives raise or lower the signal
# Summary of the method: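 In this multiplexed cell assay, transiently transfected HepG2 reporter units report endogenous transcription-factor activity; after 24 hours of treatment, labelled reporter cDNA fragments are quantified by capillary electrophoresis and fitted bidirectionally against DMSO.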
# [14] = ATG_ERE_CIS: Attagene CIS-FACTORIAL HepG2 Assay for Estrogen Response Element (ERE) (AID 2282940); conditions: HepG2 ERE cis-reporter, Attagene RNA transcript; actives raise or lower the signal
# Summary of the method: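 Measuring endogenous transcription factor output, the assay doses transfected HepG2 cells for 24 hours and quantifies reporter transcripts by fluorescent RT-PCR and capillary electrophoresis, with DMSO as baseline.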
# [15] = ATG_Ets_CIS: Attagene CIS-FACTORIAL HepG2 Assay for human Erythroblast Transformation Specific (ETS) (AID 2282941); conditions: HepG2 ETS cis-reporter transcription, actives raise or lower the signal
# Summary of the method: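 Human HepG2 hepatoma cells were transiently transfected with promoter-driven reporter constructs and treated for 24 hours. Reporter transcripts were quantified by RT-PCR with fluorescent primer extension; bidirectional curve fitting used DMSO as reference.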
# [16] = biological target: Hepatocyte nuclear factor 3-beta (Homo sapiens) (UniProt Q9Y261); assay: ATG_FoxA2_CIS: Attagene CIS-FACTORIAL HepG2 Assay for human Forkhead box A2 (FOXA2) (AID 2282942); conditions: HepG2 cis-reporter transcription factor activity, 24 h; actives raise or lower the signal
# Summary of the method: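 Transient MRTU transfection of HepG2 liver cells; 24 h treatment; total RNA → oligo(dT) RT → PCR → FAM primer extension → HpaI cut → CE. Bidirectional fit vs DMSO.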
# [17] = ATG_FoxO_CIS: Attagene CIS-FACTORIAL HepG2 Assay for human Forkhead box O (FoxO) (AID 2282943); conditions: HepG2 Attagene cis-reporter, FoxO element, mRNA; actives raise or lower the signal
# Summary of the method: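 HepG2, transient MRTU transfection (cis element, endogenous TFs). Dose 24 h. TriZol RNA → oligo(dT) RT → PCR → 6-FAM primer extension → HpaI cut → CE. Gain/loss vs DMSO.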
# [18] = ATG_GATA_CIS: Attagene CIS-FACTORIAL HepG2 Assay for human GATA Binding Protein (AID 2282944); conditions: HepG2 GATA cis-element reporter, Attagene multiplex mRNA; actives raise or lower the signal
# Summary of the method: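 Measures endogenous transcription factor-driven reporter mRNA in HepG2 cells transiently carrying cis-regulated constructs. 24 h dosing; RNA via oligo(dT) reverse transcription, PCR, HpaI digestion, capillary electrophoresis; fitted relative to DMSO.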
# Aryl hydrocarbon receptor (Homo sapiens), sequence (P35869 whole entry, looked up): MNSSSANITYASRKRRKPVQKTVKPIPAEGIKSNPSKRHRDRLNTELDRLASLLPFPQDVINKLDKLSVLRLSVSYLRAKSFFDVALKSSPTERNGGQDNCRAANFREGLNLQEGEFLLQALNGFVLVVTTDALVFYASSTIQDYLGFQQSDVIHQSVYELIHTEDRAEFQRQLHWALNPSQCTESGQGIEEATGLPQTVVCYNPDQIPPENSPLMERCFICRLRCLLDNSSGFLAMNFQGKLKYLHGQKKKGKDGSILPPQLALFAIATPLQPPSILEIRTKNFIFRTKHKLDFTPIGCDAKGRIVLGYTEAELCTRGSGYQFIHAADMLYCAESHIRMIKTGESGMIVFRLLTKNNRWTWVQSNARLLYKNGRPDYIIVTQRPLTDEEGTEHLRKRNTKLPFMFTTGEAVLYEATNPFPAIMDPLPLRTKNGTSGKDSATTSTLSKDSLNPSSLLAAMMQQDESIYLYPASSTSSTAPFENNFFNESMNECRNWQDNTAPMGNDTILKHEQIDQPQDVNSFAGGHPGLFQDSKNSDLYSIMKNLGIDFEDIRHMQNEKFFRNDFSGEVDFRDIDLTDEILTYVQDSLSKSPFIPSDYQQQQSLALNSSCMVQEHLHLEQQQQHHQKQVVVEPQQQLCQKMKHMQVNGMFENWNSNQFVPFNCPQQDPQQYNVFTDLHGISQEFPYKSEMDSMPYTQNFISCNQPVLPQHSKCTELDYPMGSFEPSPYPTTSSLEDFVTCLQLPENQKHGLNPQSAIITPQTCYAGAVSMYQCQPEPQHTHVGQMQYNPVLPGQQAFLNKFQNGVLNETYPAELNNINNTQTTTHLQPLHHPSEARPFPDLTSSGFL
# CCAAT/enhancer-binding protein beta (Homo sapiens), sequence (P17676 whole entry, looked up): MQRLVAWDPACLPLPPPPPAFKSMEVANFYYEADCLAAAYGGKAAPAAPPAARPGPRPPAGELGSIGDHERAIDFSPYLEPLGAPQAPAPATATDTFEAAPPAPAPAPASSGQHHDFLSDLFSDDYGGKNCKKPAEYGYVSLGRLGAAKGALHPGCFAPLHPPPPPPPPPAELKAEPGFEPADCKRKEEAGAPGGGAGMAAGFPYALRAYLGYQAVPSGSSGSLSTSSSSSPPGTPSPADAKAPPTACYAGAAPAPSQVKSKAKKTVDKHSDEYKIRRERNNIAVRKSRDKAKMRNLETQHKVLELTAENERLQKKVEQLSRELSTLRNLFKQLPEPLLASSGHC
# Hepatocyte nuclear factor 3-beta (Homo sapiens), sequence (Q9Y261 whole entry, looked up): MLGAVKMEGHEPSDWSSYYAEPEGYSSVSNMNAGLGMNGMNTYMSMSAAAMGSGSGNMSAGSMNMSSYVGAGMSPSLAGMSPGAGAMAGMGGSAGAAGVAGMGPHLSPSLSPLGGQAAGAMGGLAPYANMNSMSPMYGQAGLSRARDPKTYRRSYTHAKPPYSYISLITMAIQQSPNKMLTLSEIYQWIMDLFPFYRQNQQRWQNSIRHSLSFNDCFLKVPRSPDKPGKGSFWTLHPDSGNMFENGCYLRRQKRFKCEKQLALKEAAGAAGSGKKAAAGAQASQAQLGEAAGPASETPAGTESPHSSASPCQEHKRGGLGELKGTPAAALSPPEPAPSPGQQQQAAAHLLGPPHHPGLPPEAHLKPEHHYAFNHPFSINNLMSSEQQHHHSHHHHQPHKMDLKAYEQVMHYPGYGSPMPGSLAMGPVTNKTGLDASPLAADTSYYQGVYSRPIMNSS
# Transcription factor E2F1 (Homo sapiens), sequence (Q01094 whole entry, looked up): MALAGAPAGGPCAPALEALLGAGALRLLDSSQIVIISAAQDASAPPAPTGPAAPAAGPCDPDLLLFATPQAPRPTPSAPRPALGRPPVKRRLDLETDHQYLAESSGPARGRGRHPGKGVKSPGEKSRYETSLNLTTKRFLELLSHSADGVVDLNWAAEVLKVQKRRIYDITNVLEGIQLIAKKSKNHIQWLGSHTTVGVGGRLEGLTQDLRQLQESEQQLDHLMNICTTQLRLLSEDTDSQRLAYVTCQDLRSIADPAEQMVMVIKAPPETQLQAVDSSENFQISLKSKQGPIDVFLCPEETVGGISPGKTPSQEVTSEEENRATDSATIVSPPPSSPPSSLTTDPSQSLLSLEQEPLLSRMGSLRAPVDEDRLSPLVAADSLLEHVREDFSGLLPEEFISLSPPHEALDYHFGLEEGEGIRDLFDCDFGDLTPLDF
smiles,measurement,setting,value
CC1(C)C(C=C(Cl)Cl)C1C(=O)OC(C#N)c1cccc(Oc2ccccc2)c1 (stereo not drawn),outcome,[1],inactive
same,outcome,[2],inactive
same,outcome,[3],inactive
same,outcome,[4],inactive
same,AC50,[5],30.3 µM (active)
same,outcome,[6],inactive
same,outcome,[7],inactive
same,outcome,[8],inactive
same,outcome,[9],inactive
same,outcome,[10],inactive
same,outcome,[11],inactive
same,outcome,[12],inactive
same,outcome,[13],inactive
same,AC50,[14],14.6 µM (active)
same,outcome,[15],inactive
same,outcome,[16],inactive
same,outcome,[17],inactive
same,outcome,[18],inactive
O=C(O)c1c(Cl)ccc2cc(Cl)cnc12,outcome,[1],inactive
same,outcome,[2],inactive
same,outcome,[3],inactive
same,outcome,[4],inactive
same,outcome,[5],inactive
same,outcome,[6],inactive
same,outcome,[7],inactive
same,outcome,[8],inactive
same,outcome,[9],inactive
same,outcome,[10],inactive
same,outcome,[11],inactive
same,outcome,[12],inactive
same,outcome,[13],inactive
same,outcome,[14],inactive
same,outcome,[15],inactive
same,outcome,[16],inactive
same,outcome,[17],inactive
same,outcome,[18],inactive
Nc1cnn(-c2ccccc2)c(=O)c1Cl,outcome,[1],inactive
same,outcome,[2],inactive
same,outcome,[3],inactive
same,outcome,[4],inactive
same,outcome,[5],inactive
same,AC50,[6],50 µM (active)
same,outcome,[7],inactive
same,outcome,[8],inactive
same,outcome,[9],inactive
same,outcome,[10],inactive
same,outcome,[11],inactive
same,outcome,[12],inactive
same,outcome,[13],inactive
same,outcome,[14],inactive
same,outcome,[15],inactive
same,outcome,[16],inactive
same,outcome,[17],inactive
same,outcome,[18],inactive
CCNP(=S)(OC)O/C(C)=C/C(=O)OC(C)C (stereo not drawn),outcome,[1],inactive
same,outcome,[2],inactive
same,outcome,[3],inactive
same,outcome,[4],inactive
same,AC50,[5],50 µM (active)
same,AC50,[6],13.6 µM (active)
same,outcome,[7],inactive
same,outcome,[8],inactive
same,outcome,[9],inactive
same,outcome,[10],inactive
same,outcome,[11],inactive
same,outcome,[12],inactive
same,outcome,[13],inactive
same,AC50,[14],13.4 µM (active)
same,outcome,[15],inactive
same,outcome,[16],inactive
same,outcome,[17],inactive
same,outcome,[18],inactive
COc1cc(OC)nc(NC(=O)NS(=O)(=O)c2ncccc2OCC(F)(F)F)n1,outcome,[1],inactive
same,outcome,[2],inactive
same,outcome,[3],inactive
same,outcome,[4],inactive
same,outcome,[5],inactive
same,outcome,[6],inactive
same,outcome,[7],inactive
same,outcome,[8],inactive
same,outcome,[9],inactive
same,outcome,[10],inactive
same,outcome,[11],inactive
same,outcome,[12],inactive
same,outcome,[13],inactive
same,outcome,[14],inactive
same,outcome,[15],inactive
same,outcome,[16],inactive
same,outcome,[17],inactive
same,outcome,[18],inactive
CN/C(=N\[N+](=O)[O-])NCc1cnc(Cl)s1,outcome,[1],inactive
same,outcome,[2],inactive
same,outcome,[3],inactive
same,outcome,[4],inactive
same,outcome,[5],inactive
same,outcome,[6],inactive
same,outcome,[7],inactive
same,outcome,[8],inactive
same,outcome,[9],inactive
same,outcome,[10],inactive
same,outcome,[11],inactive
same,outcome,[12],inactive
same,outcome,[13],inactive
same,outcome,[14],inactive
same,outcome,[15],inactive
same,outcome,[16],inactive
same,outcome,[17],inactive
same,outcome,[18],inactive
